This is a sample that favours compounds with a hit; in the whole collection about 7.3% have one here.
ELG1 genotoxic: qHTS screen for small molecules that induce genotoxicity in human embryonic kidney (HEK293T) cells expressing luciferase-tagged ELG1; 1.3% of 330,000 active; Potency, µM (series often up to 46 µM), for inactives: at the top dose activity change, positive = activation, usual class: activators; AID 504466, 2011; HEK293T ELG1-luciferase reporter, luminescence, 16 h; further: % of control where 0% means no effect; nearly all actives have a fitted effect of over 60% in size
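Reporter readout depends on ELG1 protein level, which increases with genetic stress. After 16 hr compound exposure at 37 °C, luciferase activity was quantified using ONE-Glo.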
FLuc modulator: qHTS profiling assay for firefly luciferase inhibitor/activator using purifed enzyme and Km concentrations of substrates (counterscreen for miR-21 project); Luciferin 4-monooxygenase (Photinus pyralis), P08659; purified FLuc, Km substrates, luminescence inhibition; Potency, µM (highest dose often 57.5 µM), for the others: at the top dose activity change, negative = inhibition, usual class: inhibitors; 6.9% of 360,000 active; AID 588342, 2011;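 further: plate controls were vehicle for no effect and reference inhibitor for full effect; nearly all actives have a fitted effect of over 55% in size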
Target sequence (P08659 whole entry, looked up): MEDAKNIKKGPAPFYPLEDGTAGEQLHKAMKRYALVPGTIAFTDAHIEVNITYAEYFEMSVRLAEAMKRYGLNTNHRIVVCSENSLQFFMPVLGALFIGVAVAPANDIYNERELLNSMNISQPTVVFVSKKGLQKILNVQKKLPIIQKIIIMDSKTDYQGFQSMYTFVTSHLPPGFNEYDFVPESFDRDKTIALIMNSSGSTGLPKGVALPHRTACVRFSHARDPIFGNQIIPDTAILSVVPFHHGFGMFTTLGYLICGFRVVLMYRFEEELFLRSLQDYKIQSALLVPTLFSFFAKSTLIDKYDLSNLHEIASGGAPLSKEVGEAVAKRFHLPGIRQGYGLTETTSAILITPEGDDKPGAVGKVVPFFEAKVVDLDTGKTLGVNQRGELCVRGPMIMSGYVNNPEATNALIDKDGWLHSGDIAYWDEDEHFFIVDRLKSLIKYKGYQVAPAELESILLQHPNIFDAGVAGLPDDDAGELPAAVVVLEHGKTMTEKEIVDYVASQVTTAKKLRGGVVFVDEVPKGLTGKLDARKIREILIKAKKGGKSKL
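Biochemical qHTS of compounds, final roughly 60 µM downward over six points, against 10 nM purified firefly luciferase using Km concentrations of substrates (10 uM D-luciferin, 10 uM ATP) in Tris acetate pH 7.5 buffer; luminescence output.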
Rab9 prom act: qHTS Assay for Rab9 Promoter Activators; Huh7 Rab9 promoter-luciferase reporter, luminescence, 24 h; 2.8% of 320,000 active; Potency, µM (series often up to 9.22 µM), for the others: at the highest dose activation, negative = inhibition, hits mostly activators; AID 485297, 2010; further: % of control where 0% means no effect; nearly all actives have a fitted effect of over 60% in size
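Promoter activation is measured as luciferase luminescence in Huh7 cells stably transfected with a Rab9 promoter–luciferase construct, following 24 h compound exposure at 37 °C and 10 min reagent incubation at ambient temperature.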
Luc counter: Counterscreen for Luciferase (Kinase-Glo TM) Inhibition; Luciferin 4-monooxygenase (Photuris pensylvanica), Q27757; Kinase-Glo luciferase, ATP luminescence, 8 min; Potency, µM (series often up to 38.3 µM), inactives show at the highest dose activity change, negative = inhibition, usual class: inhibitors; 0.28% of 200,000 active; further: on the % scale 0 is the no-effect control and ±100 the full control effect; nearly all actives have a fitted effect of over 60% in size
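Luminescence was the read-out, taken after 8-minute incubation at ambient temperature. Luciferase turned over luciferin with 10 uM ATP in imidazole pH 7.2 buffer containing KCl, MgCl2, Tween 20 and BSA.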
SMN2 splice enh: qHTS Assay for Enhancers of SMN2 Splice Variant Expression; HEK293 SMN2-luciferase splicing reporter, luminescence, 30-36 h; Potency, µM (top dose mostly 46.1 µM), inactives show at the top dose activity change, positive = activation, usual class: activators; 2.8% of 210,000 active; further: % of control where 0% means no effect; nearly all actives have a fitted effect of over 55% in size
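qHTS luciferase splicing reporter: luminescence rises when SMN2 exon 7 is included in transfected HEK293 cells. Compound exposure lasted 30-36 h at 37C, with 4.5 mM final sodium butyrate as control, followed by a ONE-Glo read.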
NPC1 promoter act: qHTS Assay for NPC1 Promoter Activators | Huh7 NPC1 promoter luciferase reporter, 24 h | Potency, µM (titrated, usually from 9.22 µM), for the others: at the top dose activation, actives largely listed as activators | 2.4% of 320,000 active | AID 485313, 2010; further: % of control where 0% means no effect; nearly all actives have a fitted effect of over 60% in size
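Cells: Huh7 expressing luciferase under the NPC1 promoter, 1500/well. Seeded 2 h, compound added, incubated 24 h at 37 °C. Luciferase reagent, 10 min ambient, then luminescence.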
* hit, by the source's call; u = inconclusive; x = not tested or not shown; [ ] = another dose, or the depositor's remark. The call rests on the fitted dose curve; in most records, active means well fitted curve in the direction sought with a large enough effect; inconclusive means small, poorly fitted or top-dose-only effect, or another doubt; inactive means no such curve, though single readings can be large; an effect the other way counts as inactive or inconclusive. Potency means the concentration at half of the fitted maximal effect.

SMILES	ELG1 genotoxic	FLuc modulator	Rab9 prom act	Luc counter	SMN2 splice enh	NPC1 promoter act
O=C1/C(=C/c2cccnc2)CCc2c1[nH]c1ccccc21	-3%	9.5µM*	3.2µM*	4%	x	27%
O=C(Nc1ccc(S(=O)(=O)NCc2ccccc2)cc1)Nc1ccc2c(c1)OCO2	u	21µM*	27%	0%	u	30%
Brc1ccccc1-c1nc(-c2ccccc2)no1	u	0.95µM*	3.5µM*	-25%	4µM*	27%
CN(C)/C=C/C(=O)c1ccccc1	0%	-4%	-2%	x	x	0%
CCC1(C)NC(=O)N(CC(=O)Nc2sc3c(c2C(N)=O)CCC3)C1=O (centres undefined)	-3%	-8%	3%	-4%	-9%	-1%
COC(=O)Nc1ccc(OCC(=O)N2CCOCC2)cc1	0%	5%	-4%	-3%	6%	-3%
c1cncc(-c2nccc(-n3ccnc3)n2)c1	x	x	x	-3%	12%	x
Cc1ccnc(NC(=O)c2ccc(S(=O)(=O)N3CCCCCC3)cc2)c1	11%	8.5µM*	27%	x	x	16%
CN(Cc1ccc2nonc2c1)Cc1nc(Cc2cccc(F)c2)no1	0%	-3%	12%	x	x	-2%
Cc1ccccc1NC(=S)c1nc2ccccc2[nH]1	7%	11µM*	27%	-5%	29%	25%
Cc1ccc(/C=N\NC(=O)c2csnn2)cc1	u	3.8µM*	2.5µM*	u	-3%	3.5µM*
O=C(CSc1cccc[n+]1[O-])c1cc2ccccc2o1	u	19µM*	u	-2%	-25%	u
Clc1ccc(C2=Nn3c(Cn4nnc5ccccc54)nnc3SC2)cc1	-1%	-18%	-10%	x	x	-2%
O=c1oc2ccccc2cc1-c1cn2cc(Cc3ccccc3F)sc2n1	x	0.34µM*	x	x	1%	x
Cc1ccccc1C(=O)N1CCc2cc(-c3nc(NC(=O)Cc4ccc5c(c4)OCO5)sc3C)ccc21	0%	2%	-20%	0%	-64%	-23%
Cc1cc(F)ccc1NCc1cccnc1	9%	2%	0%	-2%	-11%	-5%
c1ccc(N2CCN(Cc3cccn3-c3nnc(N4CCN(C5CCCCC5)CC4)s3)CC2)cc1	x	-1%	x	x	x	x
COc1ccc(/C=C/C(=O)Nc2nc(C)c(C(=O)N(C)C)s2)cc1OC	7%	-3%	5%	1%	1%	2%
O=C(Nc1ccccc1)c1cnc2n(c1=O)CCS2	15%	u	u	-3%	u	25%
COc1ccc(/C=C2\Oc3cc(OC(=O)N4CCOCC4)ccc3C2=O)cc1	-8%	6.7µM*	-1%	x	x	28%
CC(C)Oc1cccc(C(=O)C2CCCN(C(=O)CCc3cnn(C)c3)C2)c1 (centres undefined)	u	u	3.5µM*	x	x	u
CCc1ccc(NC(=O)COc2ccc3c(c2)OCO3)cc1	u	27µM*	14%	x	x	27%
CC(=O)Nc1cccc(/C(C)=N/NC(=O)c2cccs2)c1	u	19µM*	2%	1%	u	1%
Cc1ccc(-c2cc(-c3nnc(SCC(=O)N(C)CCC#N)n3N)c3ccccc3n2)cc1	1%	11µM*	7%	1%	-47%	1%
Cc1cc(N2CCOCC2)nc2ccc(NC(=O)CCC(=O)N3CCN(c4ccccc4F)CC3)cc12	u	6µM*	4µM*	x	x	u
SMILES	ELG1 genotoxic	FLuc modulator	Rab9 prom act	Luc counter	SMN2 splice enh	NPC1 promoter act
Oc1[nH]c2ccccc2c1/C=N/c1nccs1	8%	12µM*	u	-7%	u	u
CC(C)c1ccc(NC(=O)c2ccc(NS(C)(=O)=O)cc2)cc1	0%	6.7µM*	2%	0%	-6%	1%
NNc1nc2c(-c3ccc(F)cc3)nnn2c2ccccc12	u	4.8µM*	2.8µM*	u	5µM*	4µM*
C=CCOc1ccc(/C=C2\C(=N)N3N=C(S(=O)(=O)CC)SC3=NC2=O)cc1OC	11%	9.5µM*	0%	-4%	-2%	-1%
O=C(Nc1cccc([N+](=O)[O-])c1)ONC1=NCCCCC1	-1%	15µM*	-3%	x	x	0%
COc1ccc(/C=N/NC(=O)c2cccc(Br)c2)cc1COc1ccccn1	-5%	-5%	-3%	x	x	0%
CCCSc1nsc(NC(=O)c2cccnc2OCC)n1	2%	u	28%	-5%	2%	0%
COc1ccc(N2CCN(c3nc4c(c(=O)[nH]c(=O)n4C)n3Cc3cccc(C)c3)CC2)cc1	-9%	-1%	-9%	2%	-19%	-3%
C=CC(C)=C[C@@]1(C)SC(=O)C(C)=C1O	x	x	-16%[46.1 µM]	x	x	-6%[46.1 µM]
Cc1ccc(-n2c(N)cc(=O)nc2SCC(=O)N2CCN(c3ccccc3)CC2)cc1	-4%	2%	6%	x	x	-2%
COc1ccccc1OCCCOc1ccc([N+](=O)[O-])cc1Cl	16%	5.4µM*	4.5µM*	-5%	u	u
CCc1ccc(NC(=O)CCC(=O)Nc2nnc(C(F)(F)F)s2)cc1	9%	27µM*	0%	x	x	21%
O=C1c2ccccc2C(=O)N1CCc1csc(-c2ccccc2)n1	u	-18%	-1%	4%	-20%	-1%
CCCc1ccc(OCc2ccc(C(=O)N3CCCC3)o2)cc1	5%	u	25%	x	x	16%
CCOc1ncccc1C(=O)OCc1cc(=O)oc2c(C)c(C)ccc12	0%	3µM*	-6%	-5%	-5%	-2%
CCOC(=O)c1sc(=NC(=O)c2cc(OC)c(OC)c(OC)c2)n(C)c1C	7%	0%	-1%	1%	-5%	-3%
Cc1ccc(/C=C/C(=O)NCc2cccs2)cc1	u	11µM*	6%	0%	11µM*	25%
CCCCCC(=O)NNC(=O)Nc1ccccc1	-2%	0%	3%	1%	12%	-1%
COc1ccc(C)cc1NC(=S)NNC(=O)c1c(Br)cnn1C	-5%	27µM*	1%	2%	-9%	5%
N#Cc1ccsc1NC(=O)c1cccc([N+](=O)[O-])c1	-4%	-11%	12%	1%	-57%	7%
Cc1cccc(Cc2cnc(NC(=O)c3ccc(C)o3)s2)c1	5.8µM*	9.5µM*	u	0%	-2%	u
O=C(/C=C/c1ccc[nH]1)c1ccccc1	8%	12µM*	u	-6%	-6%	23%

High-throughput results (PubChem BioAssay)
